Test in all cases: NCI-60 one-dose screen, 48 h (100 = growth as untreated, 0 = no growth, -100 = all killed)
Holding throughout (settings): 10 µM unless noted

Assay [1] deals with NCI-H23 lung.
Assay [2] concerns NCI-H226 lung.
For assay [3], the system named is NCI-H322M lung.
Assay [4] relates to HOP-62 NSCLC.
Assay [5] concerns NCI-H460 lung.
Assay [6] relates to NCI-H522 lung.
The test system of assay [7] is A549/ATCC NSCLC.
For assay [8], the system named is 786-0 renal.
The test system of assay [9] is COLO 205 colon.
The test system of assay [10] is DU-145 prostate.

Each structure is given as a SMILES string. This is part of a sample that, as a whole, favours compounds with a hit. Of some 83,000 tested, about 20% had one in any assay.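 Activity criterion: percent growth below 10, measured after cells in 96-well plates were exposed to a single compound concentration for 48 hours.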 Unmarked numbers belong to inactive results. Active and inactive are the calls of the source.

In the case of `O=C(NCCc1ccccc1)C1CCC(=O)N1Cc1ccc(Br)cc1` (stereo not given), the growth in assay [1] was 104%; in [2], 95.1%; in assay [3], 101%; in assay [4], 93%; in [5], 102%; in assay [6], 67.1%. The growth in [7] was 79.1%; in assay [8] it was 105%; in [9], 108%; in [10] it was 109%.
As to `Cc1ccc(C(C)C)cc1NC(=O)Nc1ccc([N+](=O)[O-])cc1`, the growth in [1] was -32.8% (active); in assay [2], 27.3%; in [3] it was 43.2%; in [4], -0.0828% (active); in assay [5], -1.38% (active); in [6], -19.8% (active). Also, the growth is 9.96% (active) in assay [7], 8.79% (active) in assay [8], -35.4% (active) in assay [9] and 12.2% in assay [10].
As for `COC(=O)CCC1=C(C)/C(=C/c2[nH]c(-c3ccc[nH]3)cc2OC)N=C1C`, the growth in assay [1] is 8.11% (active); in [2], 23.9%; in [3], 26.6%; in assay [4], 3.57% (active); in assay [5], 6.04% (active); in assay [6], -66.9% (active). The growth in assay [7] is 13%; in assay [8], 13.1%; in assay [9] it was 12.1%; in [10], 14.2%.
Consider `CC1=CSC2=NCCN12`, for which the growth is 104% in [1]; 112% in [2]; 118% in assay [3]; 108% in assay [4]; 109% in [5]; 100% in assay [6]. The growth is 105% in assay [7], 104% in [8], 107% in assay [9] and 108% in assay [10].
As for `CN(C)c1nc(N)nc(Cn2c(-c3nonc3N)nc3ccccc32)n1`, the growth in assay [1] was 90.4%; in assay [2], 91.3%; in assay [3], 103%; in [4] it was 81%; in [5], 95.6%; in assay [6] it was 77.5%. The growth in [7] was 86.7%; in [8], 99.2%; in assay [9] it was 83.7%; in [10], 109%.
`Cc1cc(C(C)(C)c2cc(C)c(O)c(CN(C)C)c2)cc(CN(C)C)c1O`: the growth was 105% in [1]; 96.5% in assay [2]; 70.7% in assay [3]; 99.8% in [4]; 101% in assay [5]; 85.7% in assay [6]. Moreover, the growth in [7] was 97.7%; in assay [8], 73.1%; in assay [9], 89%; in assay [10], 97.1%.
Regarding `O=C1C(Cl)=C(N=Nc2c(Cl)c(O)c3ccccc3c2O)C(=O)c2ccccc21`, the growth in [1] is 68.2%; in assay [2], 90.1%; in assay [3] it was 45%; in assay [4], 52.1%; in assay [5] it was 55.7%; in [6] it was 72.7%. Moreover, the growth in [7] was 51.9%; in assay [8] it was 98.4%; in assay [9], 86.7%; in [10] it was 81.3%.
In the case of `COc1ccc(/C=C/C(=O)Nc2cccnc2Nc2ccc(F)cc2)cc1`, the growth was 93.6% in assay [1]; 85.5% in assay [2]; 101% in assay [3]; 117% in assay [4]; 108% in assay [5]; 92.5% in [6]. Further, the growth in assay [7] is 84.6%; in [8] it was 95.6%; in [9] it was 109%; in assay [10], 118%.
On to `CCOC(=O)c1c2c(c(C)n1Cc1ccccc1)-c1nc(N)ncc1CC2`, for which the growth was 93.9% in assay [1]; 83.7% in assay [2]; 94.7% in [3]; 82.4% in assay [4]; 102% in assay [5]; 96.7% in [6]. Further, the growth in assay [7] was 104%; in [8], 92%; in assay [9], 131%; in [10], 120%.
Turning to `CC1=CC(=O)C(C(C)=Nc2ccccc2Cl)C(=O)O1` (stereo not given), the growth was 142% in assay [1]; 104% in assay [2]; 121% in assay [3]; 109% in assay [4]; 109% in assay [5]; 121% in assay [6]. The growth in assay [7] was 116%; in [8], 114%; in assay [9] it was 129%; in assay [10] it was 110%.
On to `O=C(c1ccccc1)c1ccco1`, for which the growth in assay [1] was 99.2%; in assay [2] it was 106%; in assay [3], 105%; in [4] it was 105%; in assay [5] it was 105%; in assay [6], 89.3%. For the same molecule, the growth in assay [7] was 97%; in assay [8] it was 101%; in [9], 109%; in assay [10] it was 113%.
For the molecule `COc1cc(/C=C/C(=O)c2c(-c3ccc(F)cc3)nc3sc(C)nn23)cc(OC)c1OC`, the growth in [1] is 51.4%; in [2], 38.9%; in assay [3], 52.6%; in [4], 9.53% (active); in assay [5], 11.8%; in [6] it was -27% (active). The growth in [7] was 12.2%; in assay [8] it was 24.6%; in assay [9], 33%; in assay [10], 0.196% (active).
In the case of `CCCCCCCC1(C)NC(=O)NC1=O` (stereo not given), the growth was 132% in assay [1]; 113% in assay [2]; 119% in [3]; 102% in [4]; 104% in assay [5]; 99.6% in assay [6]. Also, the growth is 122% in assay [7], 108% in assay [8], 120% in assay [9] and 115% in assay [10].
